± gives the standard deviation of the averaged measurements.
Test system: iBMDM (immortalised mouse bone-marrow-derived macrophages), LPS-stimulated
Assay: mitochondrial superoxide (MitoSOX fluorescence) fold increase over unstimulated control; higher = more LPS-induced mitochondrial ROS (less inhibition)
Details: inhibitor concentration: 500 nM, LPS: 100 ng/ml
In short: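 Immortalised mouse bone-marrow-derived macrophages in black 96-well plates were kept in phenol-red-free 1% FCS/DMEM for 20 h, pretreated 30 min with kinase inhibitors (500 nM), loaded with 1 μM MitoSox for 10 min and then given LPS (100 ng/ml). Fluorescence at excitation/emission 510/580 nm was read on a ClarioStar plate reader every 60 min for 4 h, with wells in triplicate. Mitochondrial superoxide is given as fold induction over untreated macrophages, averaged across replicates.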

Structure (SMILES) | mitochondrial superoxide (time after LPS: 1 h) | mitochondrial superoxide (time after LPS: 2 h) | mitochondrial superoxide (time after LPS: 4 h)
O=c1sn(-c2cccc3ccccc23)c(=O)n1Cc1ccccc1 [Tideglusib] | 1.14 ± 0.068 | 1.17 ± 0.049 | 1.29 ± 0.062
C[C@@H]1COC(Nc2ccc3ncnc(Nc4ccc(OCc5nccs5)c(Cl)c4)c3c2)=N1 [Varlitinib] | 1.3 ± 0.019 | 1.39 ± 0.09 | 1.69 ± 0.08
CS(=O)(=O)CCNCc1ccc(-c2ccc3ncnc(Nc4ccc(OCc5cccc(F)c5)c(Cl)c4)c3c2)o1 | 1.6 ± 0.073 | 1.72 ± 0.07 | 1.89 ± 0.18
O=C(NCc1cccc(O)c1)Nc1nc(-c2ccncc2)cs1 | 1.36 ± 0.026 | 1.44 ± 0.015 | 1.64 ± 0.017
CCN(CC)CCCCNc1ncc2cc(-c3cc(OC)cc(OC)c3)c(NC(=O)NC(C)(C)C)nc2n1 | 1.16 ± 0.036 | 1.11 ± 0.048 | 1.12 ± 0.045
NC(=O)c1ccc(N(C(N)=O)c2c(F)cccc2F)nc1-c1ccc(F)cc1F | 1.2 ± 0.026 | 1.27 ± 0.087 | 1.327 ± 0.0024
NC(=O)Nc1sc(-c2ccc(F)cc2)cc1C(N)=O | 1.15 ± 0.055 | 1.2 ± 0.045 | 1.33 ± 0.06
COc1cc2nccc(Oc3ccc(NC(=O)NC4CC4)c(Cl)c3)c2cc1C(N)=O [Lenvatinib (E7080)] | 1.45 ± 0.042 | 1.71 ± 0.053 | 1.73 ± 0.15
Cc1ccc(NC(=O)c2ccc(CN3CCN(C)CC3)cc2)cc1Nc1nccc(-c2cccnc2)n1 [Imatinib (STI571)] | 1.28 ± 0.061 | 1.39 ± 0.18 | 1.49 ± 0.12
O=c1cc(N2CCOCC2)oc2c(-c3cccc4c3sc3ccccc34)cccc12 | 1.31 ± 0.028 | 1.4 ± 0.037 | 1.55 ± 0.042
O=C(c1ccc(Nc2nccc(-c3cc4ccccc4s3)n2)cc1)N1CCC(N2CCCC2)CC1 [IKK-16 (IKK Inhibitor VII)] | 1.08 ± 0.084 | 1.09 ± 0.087 | 1.16 ± 0.17
Cc1ccc(Nc2nccc(N(C)c3ccc4c(C)n(C)nc4c3)n2)cc1S(N)(=O)=O [Pazopanib] | 1.19 ± 0.042 | 1.13 ± 0.082 | 1.26 ± 0.015
C=CC(=O)Nc1ccc2ncnc(Nc3ccc(OCc4cccc(F)c4)c(Cl)c3)c2c1 | 1.18 ± 0.017 | 1.204 ± 0.0092 | 1.42 ± 0.13
CCc1cc(Nc2nccc(-c3c(-c4ccc(OC)c(C(=O)Nc5c(F)cccc5F)c4)nc4ccccn34)n2)c(OC)cc1N1CCC(N2CCN(S(C)(=O)=O)CC2)CC1 | 1.3 ± 0.016 | 1.4 ± 0.079 | 1.5 ± 0.03
NCC(=O)Nc1ccc(-n2nc(C(F)(F)F)cc2-c2ccc3c(ccc4ccccc43)c2)cc1 | 1.414 ± 0.012 | 1.41 ± 0.031 | 1.49 ± 0.087
COc1cc2c(N3CCN(C(=O)Nc4ccc(OC(C)C)cc4)CC3)ncnc2cc1OCCCN1CCCCC1 [Tandutinib (MLN518)] | 1.61 ± 0.038 | 1.77 ± 0.029 | 1.72 ± 0.062

Structure (SMILES) | mitochondrial superoxide (time after LPS: 1 h) | mitochondrial superoxide (time after LPS: 2 h) | mitochondrial superoxide (time after LPS: 4 h)
FC(F)c1nc2ccccc2n1-c1nc(N2CCOCC2)nc(N2CCOCC2)n1 | 1.53 ± 0.029 | 1.71 ± 0.068 | 1.8 ± 0.038
CN1CCN(S(=O)(=O)c2ccc(-c3cnc(N)c(C(=O)Nc4cccnc4)n3)cc2)CC1 | 1.34 ± 0.053 | 1.46 ± 0.031 | 1.63 ± 0.03
COc1cc(Nc2ncc(F)c(Nc3ccc4c(n3)N(COP(=O)(O)O)C(=O)C(C)(C)O4)n2)cc(OC)c1OC [Fostamatinib (R788)] | 1.29 ± 0.026 | 1.429 ± 0.0045 | 1.71 ± 0.034
CS(=O)(=O)N1CCN(Cc2cc3nc(-c4cccc5[nH]ncc45)nc(N4CCOCC4)c3s2)CC1 | 1.28 ± 0.025 | 1.42 ± 0.027 | 1.6 ± 0.041
Cc1cc2c(F)c(Oc3ncnn4cc(OC[C@@H](C)O)c(C)c34)ccc2[nH]1 | 1.337 ± 0.0099 | 1.44 ± 0.11 | 1.53 ± 0.14
CCCS(=O)(=O)Nc1ccc(F)c(C(=O)c2c[nH]c3ncc(Cl)cc23)c1F | 1.24 ± 0.15 | 1.26 ± 0.15 | 1.34 ± 0.21
O=C1NC(=O)/C(=C/c2ccc3nccc(-c4ccncc4)c3c2)S1 | 1.12 ± 0.055 | 1.23 ± 0.11 | 1.33 ± 0.1
Clc1ccc(C2(c3ccc(-c4cn[nH]c4)cc3)CCNCC2)cc1 | 1.16 ± 0.065 | 1.21 ± 0.061 | 1.25 ± 0.042
Cc1ncc(-c2ccnc(Nc3ccc(S(C)(=O)=O)cc3)n2)n1C(C)C | 1.36 ± 0.052 | 1.46 ± 0.063 | 1.6 ± 0.11
COc1cc(OC)c(/C=C/S(=O)(=O)Cc2ccc(OC)c(NCC(=O)O)c2)c(OC)c1 | 1.071 ± 0.0096 | 1.15 ± 0.084 | 1.23 ± 0.086
COc1cc2c(Nc3ccc(NC(=O)c4ccccc4)cc3)ncnc2cc1OCCCN1CCOCC1 | 1.34 ± 0.06 | 1.44 ± 0.069 | 1.52 ± 0.037
Cn1cc(-c2cnn3c(N)c(Br)c([C@@H]4CCCNC4)nc23)cn1 | 1.12 ± 0.091 | 1.4 ± 0.22 | 1.54 ± 0.11
CNC(=O)c1ccccc1Sc1ccc2c(/C=C/c3ccccn3)n[nH]c2c1 [Axitinib] | 1.77 ± 0.17 | 1.78 ± 0.17 | 1.8 ± 0.058
Nc1ncnc2c1c(-c1cccc(OCc3ccccc3)c1)cn2C1CC(CN2CCCC2)C1 (stereo unspecified) | 1.44 ± 0.15 | 1.55 ± 0.18 | 1.62 ± 0.21
O=C1NC(=O)C(c2ccccc2[N+](=O)[O-])=C1Nc1ccc(O)c(Cl)c1 | 1.12 ± 0.024 | 1.45 ± 0.084 | 1.63 ± 0.063
O=C(Nc1ccc(OC(F)(F)F)cc1)c1sccc1NCc1ccnc2ccccc12 | 1.21 ± 0.044 | 1.2 ± 0.067 | 1.25 ± 0.031

— the supplement of paper PMC7393113
